Results as given in PubChem BioAssay AID488969 (Vanderbilt High Throughput Screening Facility, 2010).
Over roughly 110,000 compounds, “z-score” has its median near -0.1; the highest 2% begin near 2. The sample as a whole holds a higher share of the highest values than the screen did. Calls of active or inactive are those of the source.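 Rule for the calls: active = z-score in the third read window above 3 or below -3; inactive = the rest.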

Target: Metabotropic glutamate receptor 8 (Rattus norvegicus) (UniProt P70579)
Sequence (P70579 whole entry, looked up): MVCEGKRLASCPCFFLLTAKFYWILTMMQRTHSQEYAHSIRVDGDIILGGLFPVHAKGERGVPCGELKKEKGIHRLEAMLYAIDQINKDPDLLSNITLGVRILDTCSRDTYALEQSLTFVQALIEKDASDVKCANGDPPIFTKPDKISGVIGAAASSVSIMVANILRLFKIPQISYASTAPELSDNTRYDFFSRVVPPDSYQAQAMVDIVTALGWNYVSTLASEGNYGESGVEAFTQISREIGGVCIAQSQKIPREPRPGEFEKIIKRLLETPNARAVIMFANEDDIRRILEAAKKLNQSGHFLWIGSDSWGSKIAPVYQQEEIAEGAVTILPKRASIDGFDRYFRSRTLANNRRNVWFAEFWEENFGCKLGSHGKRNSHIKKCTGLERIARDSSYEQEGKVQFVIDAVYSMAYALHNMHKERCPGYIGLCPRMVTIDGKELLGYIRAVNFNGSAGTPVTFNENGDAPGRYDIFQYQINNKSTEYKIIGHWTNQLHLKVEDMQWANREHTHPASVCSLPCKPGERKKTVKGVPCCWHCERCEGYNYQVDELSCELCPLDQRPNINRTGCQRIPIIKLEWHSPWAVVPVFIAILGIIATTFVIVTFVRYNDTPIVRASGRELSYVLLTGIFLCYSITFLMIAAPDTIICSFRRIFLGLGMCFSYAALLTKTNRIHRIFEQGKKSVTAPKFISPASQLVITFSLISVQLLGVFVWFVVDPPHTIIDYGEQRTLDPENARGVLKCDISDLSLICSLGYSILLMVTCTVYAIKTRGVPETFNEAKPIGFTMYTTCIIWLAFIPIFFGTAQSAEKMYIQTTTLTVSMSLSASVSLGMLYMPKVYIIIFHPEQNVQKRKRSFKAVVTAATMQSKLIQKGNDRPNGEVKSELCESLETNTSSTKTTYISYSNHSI
Experiment: mGluR8 Gi/Go-coupled signaling modulation – cell-based, rat, thallium flux, HTS, primary screen (AID 488969)
Details: HEK293 rat mGluR8, GIRK (G protein-gated inwardly rectifying potassium channel) thallium flux, FluoZin2; at 10 µM; stronger effect = higher value; submaximal glutamate (EC20) added with thallium

In order of falling z-score:
1. Cc1onc(-c2c(F)cccc2Cl)c1C(=O)Nc1cccc2nsnc12  2.67
2. CS(=O)(=O)N(CC(=O)NCCSc1ccccc1)c1ccc2c(c1)OCO2  1.46
3. Cc1onc(-c2ccccc2Cl)c1C(=O)Nc1cccc2nsnc12  1.17
4. Cc1cccc(NC(=S)NNC(=O)c2ccc(Br)o2)c1  1.14
5. Cc1cccc(NC(=S)NNC(=O)c2ccccc2Br)c1  0.847
6. Cc1ccc2nc(SCC(=O)N3CCOCC3)[nH]c2c1  0.844
7. CC1CCCCN1C(=O)Nc1cccc(Cl)c1 (stereo unspecified)  0.789
8. CC(C)c1ccc2[nH]c(O)c(N=NC(=S)NCCc3ccccc3)c2c1  0.396
9. COc1ccc(CCCc2nnc(SCC(=O)Nc3nc(C)cs3)n2C)cc1  0.338
10. O=C(NC1CCCC1)c1cccc(NC(=O)c2ccco2)c1  0.253
11. Cc1ccccc1NC(=O)C1C2CCCC1C2c1ccccc1 (stereo unspecified)  0.216
12. S=C(NCC1CCCO1)Nc1ccc(Cl)cc1Cl (stereo unspecified)  0.145
13. CCNC(=S)NNC(=O)c1csc2c1CCC(C)C2 (stereo unspecified)  0.0328
14. CN(c1ccccc1C(=O)Nc1cccc(Cl)c1Cl)S(C)(=O)=O  0.0249
15. S=C(NCC1CCCO1)Nc1ccc(Cl)cc1 (stereo unspecified)  0.0149
16. Oc1[nH]c2ccccc2c1C=NCC1CCCO1 (stereo unspecified)  -0.00202
17. CCOC(=O)C(=O)N=Nc1c(O)[nH]c2ccccc12  -0.0577
18. CCc1ccc(OCC(=O)NC(NC(=S)Nc2ccccc2OC)C(Cl)(Cl)Cl)cc1 (stereo unspecified)  -0.163
19. COc1ccc(C(=O)c2c(C)c3cc(C)ccc3n2CC(O)CN2CCOCC2)cc1 (stereo unspecified)  -0.197
20. O=C(N/N=C1\CCc2ccccc21)c1ccccc1Cl  -0.225
21. CC1CCc2c(C(=O)Nc3ccc(OC(F)(F)F)cc3)csc2C1 (stereo unspecified)  -0.225
22. O=C(CCn1c(=S)[nH]c2ccccc2c1=O)NCC1CCCO1 (stereo unspecified)  -0.275
23. Cc1cc(C(=O)OCC(=O)NC(C)(C)C)c2ccccc2n1  -0.284
24. Cc1onc(-c2ccccc2)c1C(=O)Nc1cccc2nsnc12  -0.396
25. Cc1ccccc1NC(=O)c1csc2c1CCCC2  -0.435
26. C/C(=N\NC(=O)c1cc2c(s1)CCC(C)C2)c1ccncc1 (stereo unspecified)  -0.506
27. CC1CCc2sc(C(=O)N/N=C/C3CCCCC3)cc2C1 (stereo unspecified)  -0.764
28. COc1ccccc1C(=O)N/C(=C\c1ccc2c(c1)OCO2)C(=O)NCCc1nc2ccccc2[nH]1  -1.09
29. CC(C)CNC(=S)NNC(=O)c1csc2c1CCC(C)C2 (stereo unspecified)  -1.59

For Oc1[nH]c2ccccc2c1N=NC(=S)NCCc1ccccc1, the z-score was 3.06 (active).
For Oc1[nH]c2ccccc2c1N=NC(=S)NCC1CCCO1 (stereo unspecified), the z-score was 3.01 (active).
With Oc1[nH]c2c(Cl)cc(Cl)cc2c1N=NC(=S)NCC1CCCO1 (stereo unspecified) the z-score was 7.5 (active).
For Cc1ccc(C)c(NC(=S)NNC(=O)c2cc3c(s2)CCC(C)C3)c1 (stereo unspecified), the z-score was 10.3 (active).
For Cc1ccccc1NC(=S)NNC(=O)c1csc2c1CCC(C)C2 (stereo unspecified), the z-score was 8.84 (active).
In the case of Cc1cccc(NC(=S)NNC(=O)c2csc3c2CCC(C)C3)c1 (stereo unspecified), the z-score is reported as 9.39 (active).
Cc1cccc(NC(=S)NNC(=O)c2csc3c2CCCC3)c1 was tested, and the z-score was 14 (active).
